Drawing on ChEMBL document CHEMBL3988442, “University of Dundee, Small-Polar-MMV Screening Library” (2021), this text covers Percent Effect for 19 compounds.

This assay deals with AMP-activated protein kinase, AMPK (Homo sapiens) (UniProt P54646+O43741+P54619+Q9UGJ0+Q9Y478+Q13131+Q9UGI9). In words: AMP-dependent Kinase enzyme assay. An in vitro enzyme assay that detects ADP turnover that is directly proportional to AMPK activity. This uses naive AMPK that is activated during the assay with MK-8722. It is filed as functional. Set-up: scale not given: direction of the effect not stated beside the values. The following applies: 30 µM.
On to `CCCS(=O)(=O)NCc1nc(C)cc(N2CCCC2)n1`, for which the Percent Effect is 4.77%.

On to `Cc1onc(-c2ccncc2)c1C(=O)NC1CCCOC1` (centres undefined), for which the Percent Effect is -0.537%.

With `CCc1c(C)nn2c(O)cc(C3CCN(C(=O)c4cnn(C)c4)C3)nc12` (centres undefined), the Percent Effect worked out at 5.68%.

`Cc1cc(C)cc(-n2ncc3c2CCCC3N)c1` (centres undefined): the Percent Effect is 15.1%.

Take `O=C1NCCCCC1NC(=O)N1CCCc2cc(F)ccc21` (centres undefined): the Percent Effect is 6.88%.

On to `CC(C)N1CCC(CC(=O)NCCc2cc(O)ncn2)CC1`, for which the Percent Effect was -10.1%.

On to `CN(Cc1nc(CS(C)(=O)=O)no1)c1ccccc1`, for which the Percent Effect came out at 0.0849%.

Take `COC(=O)c1ncccc1N1CCN(C(=O)CN2CCOCC2)CC1`: the Percent Effect came out at 5.94%.

In the case of `Cc1nccc(CNC(=O)NC(c2ncc(C)s2)C2CC2)n1` (centres undefined), the Percent Effect was determined as 0.262%.

On to `COCCN(Cc1nccs1)c1nc2c(s1)c(C)nn2C`, for which the Percent Effect was -10%.

`NC(=O)N1CCCCCC1C1CCN(c2nccc(C(F)(F)F)n2)CC1` (centres undefined): the Percent Effect is -5.81%.

Turning to `Clc1ccc2cccnc2c1CNC1CCc2ncnn2C1` (centres undefined), the Percent Effect was found to be 3.85%.

As to `CC(C)OCCS(=O)(=O)N1CCN(Cc2cccn2C)CC1`, the Percent Effect was -4.58%.

For `Cc1ccc2nc(CN3CCCCC3CCn3cccn3)cn2c1` (centres undefined), the Percent Effect was 4.05%.

Regarding `COCCNc1ccc(CNCc2cnc3nc(C)cc(C)n23)cc1`, the Percent Effect was -9.48%.

`COCCNc1nc(C)nc2c1CCN(C[C@H]1CC[C@@H](N)CC1)CC2`: the Percent Effect amounted to 1.5%.

Take `COCCN1C[C@H]2CC[C@@H]1CN(C(=O)CCc1c(C)nn(C)c1C)C2`: the Percent Effect is -4.69%.

As for `Cn1cc(Cl)c(CN(Cc2ccsc2)CC2CCCO2)n1` (centres undefined), the Percent Effect is 2.65%.

As to `CCC(C)C(=O)N(Cc1ccccn1)C1CC1` (centres undefined), the Percent Effect was found to be 2.05%.
